Calls of active or inactive are those of the source.
Legend:
[1] = A549 cell viability effects, profiling panel, calcein-AM fluorescence, 48 h, basal (AID 1162); details: higher = more signal; further: test concentration not given here
[2] = adipocyte viability effects, profiling panel, cell-based, 3T3-L1 adipocytes, calcein-AM fluorescence, 48 h, basal (AID 1163); details: 3T3-L1 adipocytes viability, higher = more signal; further: test concentration not given here
[3] = HepG2 cell viability effects, profiling panel, calcein-AM fluorescence, 48 h, basal (AID 1164); details: higher = more signal; further: test concentration not given here
[4] = MM1S cell viability effects, profiling panel, calcein-AM fluorescence, 48 h, basal (AID 1165); details: higher = more signal;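 further: viability of MM1S multiple myeloma cells under basal unstimulated conditions; test concentration not given here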
[5] = basal RPMI8226 viability, no added stimulus, profiling panel, cell-based, calcein-AM fluorescence, 48 h, PK04 Diversity Set (AID 1166); details: RPMI8226 myeloma viability, higher = more signal;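 further: cells grown under basal conditions without added stimulus; test concentration not given here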
[6] = basal HepG2 mitochondrial membrane potential changes, profiling panel, cell-based, JC-1 fluorescence, 24 h, 100 nL compound (AID 1167); details: higher = more signal; further: test concentration not given here
[7] = basal 3T3-L1 adipocyte mitochondrial potential changes, profiling panel, cell-based, JC-1 fluorescence, 3T3-L1 adipocytes, 24 h, 100 nL compound (AID 1168); details: JC-1 mitochondrial fluorescence, higher = more signal, called active from +8 up or from −8 down; further: test concentration not given here
[8] = basal RPMI8226 mitochondrial membrane potential changes, profiling panel, cell-based, JC-1 fluorescence, 24 h, 100 nL compound (AID 1169); details: RPMI8226 myeloma, JC-1 mitochondrial potential fluorescence, higher = more signal; further: test concentration not given here
[9] = basal MM1S mitochondrial membrane potential changes, profiling panel, cell-based, JC-1 fluorescence, 24 h, 100 nL compound (AID 1170); details: higher = more signal; further: test concentration not given here
[10] = A549 lung cancer cell viability effects, profiling panel, resazurin fluorescence, 24 h, PK04 Diversity Set (AID 1171); details: higher = more signal, called active from +8 up or from −8 down; further: test concentration not given here
[11] = HepG2 liver cancer cell viability effects, profiling panel, resazurin fluorescence, 24 h, PK04 Diversity Set (AID 1172); details: higher = more signal; further: test concentration not given here
[12] = basal S. cerevisiae growth modulation, no modifier, primary screen, OD600, strain BY4716, 24 h, basal condition (AID 1173); details: OD600, 24 h, higher = more signal, called active from +8 up or from −8 down
[13] = MM1S myeloma cell viability, profiling panel, resazurin fluorescence, basal, 24 h, PK04 Diversity Set (AID 1174); details: higher = more signal, called active from +8 up or from −8 down;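 further: MM1S multiple myeloma cell line; test concentration not given here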
[14] = target: Dihydroorotate dehydrogenase (quinone), mitochondrial (Plasmodium falciparum (isolate 3D7)) (UniProt Q08210); test: PfDHODH enzyme inhibitors, primary screen, biochemical, C-terminal His tag, absorbance 600 nm (AID 1175); details: DCIP absorbance 600 nm, higher = more signal, called active from +8 up or from −8 down;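 further: recombinant parasite enzyme with a five histidine tag at its C terminus; test concentration not given here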
Dihydroorotate dehydrogenase (quinone), mitochondrial (Plasmodium falciparum (isolate 3D7)), sequence (Q08210 whole entry, looked up): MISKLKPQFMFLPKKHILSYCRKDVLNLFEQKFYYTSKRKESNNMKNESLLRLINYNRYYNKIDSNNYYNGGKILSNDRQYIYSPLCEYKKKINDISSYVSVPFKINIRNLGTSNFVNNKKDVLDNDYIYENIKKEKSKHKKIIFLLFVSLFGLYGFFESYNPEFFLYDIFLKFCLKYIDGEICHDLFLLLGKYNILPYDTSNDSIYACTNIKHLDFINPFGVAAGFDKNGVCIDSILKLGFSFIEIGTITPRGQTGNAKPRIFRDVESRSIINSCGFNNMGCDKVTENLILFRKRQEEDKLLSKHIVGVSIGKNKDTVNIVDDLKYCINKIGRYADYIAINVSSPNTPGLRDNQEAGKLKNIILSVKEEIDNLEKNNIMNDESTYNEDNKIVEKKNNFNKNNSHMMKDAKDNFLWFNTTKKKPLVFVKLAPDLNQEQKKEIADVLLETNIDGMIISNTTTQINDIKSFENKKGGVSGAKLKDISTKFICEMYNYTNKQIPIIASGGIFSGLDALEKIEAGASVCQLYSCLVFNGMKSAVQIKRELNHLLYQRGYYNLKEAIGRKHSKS

[15] = S. cerevisiae RM11-1a growth modifiers, primary screen, strain RM11-1a, OD600, basal, 24 h (AID 1177); details: OD600, 24 h, higher = more signal, called active from +8 up or from −8 down;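 further: cultures grown under basal conditions with no added stressor; test concentration not given here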
[16] = E. coli acrAB mutant growth effects, primary screen, E. coli filamentation inducers, strain DRC39, OD650, 24 h (AID 1178); details: higher = more signal, called active from +8 up or from −8 down;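 further: growth measured as culture turbidity by optical density at 650 nm; test concentration not given here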
[17] = E. coli acrAB mutant growth effects, primary screen, E. coli filamentation inducers, strain DRC39, OD650, 48 h (AID 1179);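 further: screen aims at cell division blockers that make cells filament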; details: E. coli DRC39 delta-acrAB growth, higher = more signal, called active from +8 up or from −8 down
[18] = RPMI8226 myeloma cell viability, profiling panel, resazurin fluorescence, basal, 24 h, PK04 Diversity Set (AID 1180); details: higher = more signal;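 further: RPMI8826 multiple myeloma cell line at 5000 cells per well; test concentration not given here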
[19] = target: E3 ubiquitin-protein ligase XIAP (Homo sapiens) (UniProt P98170); test: XIAP binders, primary screen, biophysical, small-molecule microarray, fluorescence 635 nm (AID 1181); details: small-molecule microarray binding, higher = more signal;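 further: score merges 667 nm emission and signal to noise over triplicate slides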
E3 ubiquitin-protein ligase XIAP (Homo sapiens), sequence (P98170 whole entry, looked up): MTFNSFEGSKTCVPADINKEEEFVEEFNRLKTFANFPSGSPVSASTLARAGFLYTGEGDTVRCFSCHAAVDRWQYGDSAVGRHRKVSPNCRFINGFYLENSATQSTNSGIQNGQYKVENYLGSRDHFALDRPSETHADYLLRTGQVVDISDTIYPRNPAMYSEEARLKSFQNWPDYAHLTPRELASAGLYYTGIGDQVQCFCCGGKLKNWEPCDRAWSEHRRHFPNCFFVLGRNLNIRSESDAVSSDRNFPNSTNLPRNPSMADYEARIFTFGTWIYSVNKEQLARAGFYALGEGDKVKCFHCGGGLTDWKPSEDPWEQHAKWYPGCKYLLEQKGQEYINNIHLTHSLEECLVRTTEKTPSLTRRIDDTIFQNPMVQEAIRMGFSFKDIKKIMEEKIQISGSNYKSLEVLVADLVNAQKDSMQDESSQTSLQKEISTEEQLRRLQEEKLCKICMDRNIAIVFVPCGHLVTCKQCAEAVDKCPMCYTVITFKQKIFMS

SMILES | z-score [1] | z-score [2] | z-score [3] | z-score [4] | z-score [5] | z-score [6] | z-score [7] | z-score [8] | z-score [9] | z-score [10] | z-score [11] | z-score [12] | z-score [13] | composite z-score [14] | z-score [15] | z-score [16] | z-score [17] | z-score [18] | composite z-score [19]
C=CCNC(=O)[C@@H]1[C@H]2C(=O)O[C@H](c3ccccc3)[C@H](c3ccccc3)N2[C@H](c2ccc(OCCO)cc2)[C@@]12C(=O)N(C(=O)OCCOC)c1ccc(C#CC3(O)CCCCCC3)cc12 | 0.0803 | 3.14 | -1.53 | -1.07 | -1.16 | -1.43 | 0.738 (inactive) | -0.814 | -1.05 | 0.338 (inactive) | 0.14 | -0.985 (inactive) | 0.39 (inactive) | -1.57 (inactive) | 0.442 (inactive) | 0.862 (inactive) | 0.351 (inactive) | 0.239 | 0.276
COCCOC(=O)N1C(=O)[C@@]2(c3cc(C#CCC(C(=O)OC)C(=O)OC)ccc31)[C@H](C(=O)N1CCN(c3ncccn3)CC1)[C@H]1C(=O)O[C@H](c3ccccc3)[C@H](c3ccccc3)N1[C@@H]2c1ccc(O)cc1 | 1.65 | -0.287 | 2.17 | 0.613 | -0.188 | 0.88 | 2.64 (inactive) | -0.203 | -0.0423 | 0.0359 (inactive) | 0.203 | -0.746 (inactive) | 0.805 (inactive) | -1.06 (inactive) | 0.164 (inactive) | 0.535 (inactive) | 1.31 (inactive) | 0.821 | -0.0749
C=CC[C@]1(C(N)=O)N=C(c2ccc(OCCCO)cc2)O[C@H]1c1ccccc1CN=[N+]=[N-] | 0.919 | 2.24 | -0.509 | -0.562 | -1.37 | 2.69 | -0.436 (inactive) | -0.434 | 0.501 | 0.01 (inactive) | 0.394 | -1.06 (inactive) | 1.06 (inactive) | 0.199 (inactive) | -0.592 (inactive) | 2.91 (inactive) | 1.21 (inactive) | 1.1 | -0.16
CCOC(=O)C[C@H]1[C@H](OC(=O)Cc2ccc3c(c2)OCO3)[C@@H](NC(=O)CC(C)C)c2cc(OCCCO)ccc2N1C(=O)c1ccccc1 | 2.34 | -0.148 | 0.978 | 0.532 | 2.13 | 1.78 | 1.58 (inactive) | -0.0658 | 0.751 | 1.16 (inactive) | 1.05 | -1.05 (inactive) | 0.548 (inactive) | 0.679 (inactive) | -0.606 (inactive) | 2.13 (inactive) | 1.65 (inactive) | 0.458 | 0.0015
CC/C=C/C(=O)N(C[C@@H]1CCCO1)[C@@H]1CC(C(=O)NCCO)=C[C@H](Oc2c(I)cc(CO)cc2OC)[C@H]1O | 1.65 | 0.407 | 0.362 | 0.0808 | 0.587 | 2.48 | 1.32 (inactive) | -0.0319 | 0.265 | 1.07 (inactive) | 1.42 | -2.91 (inactive) | 1.08 (inactive) | -0.288 (inactive) | -2.02 (inactive) | 2.39 (inactive) | 1.03 (inactive) | 0.209 | -0.117
CO[C@@H]1COC(=O)[C@H](C)NC(=O)CC=C[C@@H](C)[C@H](NS(=O)(=O)c2ccc(C)cc2)COC(=O)CC=C[C@@H]1C | 0.286 | 0.624 | 0.129 | 0.287 | -0.0803 | 0.596 | 0.523 (inactive) | -0.296 | 0.203 | 0.589 (inactive) | 0.825 | -0.364 (inactive) | 0.507 (inactive) | 0.605 (inactive) | 0.655 (inactive) | 0.798 (inactive) | 0.547 (inactive) | 0.271 | -0.0835
C=CC[C@@]12N=C(c3ccc(OCCCO)cc3)O[C@@H]1c1ccccc1CN(Cc1ccccc1)C2=O | -0.843 | 2.38 | -1.92 | -3.46 | -4.51 | 0.0441 | -0.218 (inactive) | -1.36 | -1.45 | -1.9 (inactive) | -0.806 | -0.251 (inactive) | -3.75 (inactive) | 1.27 (inactive) | 1.77 (inactive) | 1.4 (inactive) | 0.485 (inactive) | -3.21 | -0.0473
COc1ccc([Si](C)(C)[C@H]2[C@H](CCO)O[C@@]3(C(=O)N(Cc4ccccc4)c4ccc(N5C(=O)c6cccc7cccc5c67)cc43)[C@@H]2C)cc1 | 0.318 | 0.535 | -2.11 | -1.02 | -3.03 | 1.63 | 2.08 (inactive) | -0.815 | -0.923 | -1.46 (inactive) | 0.175 | 0.432 (inactive) | -2.33 (inactive) | 0.386 (inactive) | 4.08 (inactive) | 2.4 (inactive) | 2.17 (inactive) | -2.04 | -0.0473
C[C@@H]1NC(=O)CC=C[C@@H](C)[C@@H]2C=C[C@H](O)[C@@H](COC(=O)[C@H](C)NC(=O)CC=C[C@@H](C)[C@@H]3C=C[C@H](O)[C@@H](COC1=O)O3)O2 | 0.362 | 1.59 | -0.195 | 0.188 | -1.38 | 1.1 | 0.863 (inactive) | 0.21 | 0.665 | -0.756 (inactive) | -0.0969 | -2.21 (inactive) | 0.668 (inactive) | 0.633 (inactive) | -1.76 (inactive) | 0.953 (inactive) | 0.264 (inactive) | 0.526 | -0.135
